The source of these data is PubChem BioAssay (NCI).

This is part of a sample that, as a whole, favours compounds with a hit. Of some 83,000 tested, about 20% had one in any assay.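 The endpoint reported here, percent growth, reads 100 for growth as untreated, 0 for no net growth and -100 for all cells dead.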 Unmarked numbers belong to inactive results. Active and inactive are the calls of the source. How the source made its calls: active means growth percent below 10; inactive means the rest.

For the experiment, the system named is HL-60(TB) leukemia. Briefly: NCI-60 one-dose screen, 48 h (100 = growth as untreated, 0 = no growth, -100 = all killed). The following applies: 10 µM unless noted.
Consider `Cc1ccc(NC(=O)c2cccc(CN3CCN(C)CC3)c2)cc1Oc1ccc(-c2[nH]nc3ncnc(N)c23)cc1`, for which the growth was 46.8%.
Turning to `CNC(=O)c1cc(Oc2ccc3nc(NC(=O)c4ccc(CN5CCN(C)CC5)c(C(F)(F)F)c4)sc3c2)ccn1`, the growth is 11.3%.
With `Fc1ccc(-c2cc3nc(C(Cl)Cl)nc(-c4cccs4)n3n2)cc1` the figure was -2% (active).
On to `CC(=O)c1cc(C(=O)N2c3ccccc3Sc3ccccc32)n2ccc3ccccc3c12`, for which the growth is 9.89% (active).
Next, `COc1cc(O)c2c(c1)/C=C/C[C@H](O)[C@H](O)C(=O)/C=C\C[C@H](C)OC2=O`: -9.6% (active); `CC(C)(C)c1ccc(C(=O)Nc2nc3ccc(O)cc3s2)cc1`: 24.8%.
Next, `CN1C(=O)/C(=C/C=C/c2ccco2)SC1=S`: 99.6%; `COc1ccc(CN2C(=O)/C(=C/c3nc(CO)cs3)SC2=S)cc1`: 58.9%.
With `O=c1[nH]c(Sc2sc3ccc(Cl)cc3c2CBr)nc(=S)[nH]1` the figure was 21.7%; with `CC(C)(C)n1cc(-c2ccnc(NCCCNS(=O)(=O)c3cccc(F)c3)n2)c(-c2ccc(Cl)c(O)c2)n1`, 128%; with `C#CCOC(=O)[C@@H]1CCCN1CC#C`, 85.3%.
On to `NC1[C@H]2CN(c3cnc(C(=O)Nc4cc(F)cc5cccnc45)cn3)C[C@@H]12` (stereo not given in full), for which the growth is 11.5%.
On to `O=C(NNc1nc2cc(F)cc(F)c2n2cccc12)c1cnccn1`, for which the growth is -25% (active).
With `CCN(CC)CCN1C(=O)c2c(c3c4cccnc4[nH]c3c3ccc4ccccc4c23)C1=O`, the growth was 56.2%.
Regarding `Cc1cc2nc(C(Cl)Cl)nc(-c3ccco3)n2n1`, the growth was -4.98% (active).
Regarding `CC1=N[C@@H]2CN(C(=O)OC(C)(C)C)C[C@@H]2n2c1cc1ccccc1c2=O`, the growth was 99.9%.
With `Cc1cc(-c2ccc(Cl)cc2)n(Cc2nnc(SCC(=O)Nc3ccc(S(N)(=O)=O)cc3)n2C2CCCCC2)n1`, the growth was 116%.
Next, `CC(=O)C1=C(C)NC(NNC(N)=S)=NC1c1ccccc1` (stereo not given): 148%; `COc1cc(OC)c(S(=O)(=O)NNC(=O)c2ccncc2)cc1C(=O)/C=C/c1ccc(C)cc1`: 51.2%.
Next, `CCOC(=O)c1cnc2c(-c3ccc(Cl)c(Cl)c3)cnn2c1`: 59.5%.
Next, `COc1ccc(N2CCN(C(=O)CSc3ccc(-c4nc5cc(C)c(C)cc5[nH]4)cn3)CC2)cc1`: 29.4%.
Take `CCN1C(=S)N(CC)C2C1NN=C1SC(c3ccccc3)=CC(=O)N12` (stereo not given): the growth was 86.9%.
Next, `CCO/C=N/C1=C(C#N)C(c2ccc(Cl)cc2)c2sc3c(C)cccc3c2O1` (stereo not given): -12.7% (active).
Turning to `O=c1oc2ccc(-c3ccc(F)cc3F)cc2c(=O)n1-c1ccc(Br)cc1F`, the growth was 58.8%.
Next, `Nc1nc(-c2cccc([N+](=O)[O-])c2)c(N=Nc2ccccc2[N+](=O)[O-])s1`: 96.5%; `C#C[C@]1(O)CC[C@H]2[C@@H]3CC=C4c5sc(Nc6nc(C)cc(OC)n6)nc5CC[C@]4(C)[C@H]3CC[C@@]21C`: 12.1%.
Take `Cc1ccsc1[C@H]1c2[nH]c3ccccc3c2C[C@H]2C(=O)N(CCCCCCC(=O)NO)CC(=O)N12`: the growth is 104%.
Turning to `O=C1[C@H]2Cc3c([nH]c4ccccc34)[C@@H](c3c(Cl)cccc3Cl)N2C(=O)CN1C1CCN(CC2CCCCC2)CC1`, the growth is 35.4%.
For the compound `CCn1c2ccccc2c2cc(-n3nncc3-c3ccccc3)ccc21`, the growth was 3.73% (active).
Next, `Cn1cc(-c2nc(N)nnc2-c2c[nH]c3ccc(Br)cc23)c2cc(Br)ccc21`: 3.35% (active); `C[C@@H]1OCC2(CCN(c3cnc(C(=O)Nc4cc(F)cc5cccnc45)cn3)CC2)[C@@H]1N`: 20.4%.
Consider `COc1cc(-c2nc(SCc3ccc(C)cc3)[nH]c(=O)c2C#N)ccc1OCc1ccccc1`, for which the growth is 137%.
Next, `CCCCCc1ccc(S(=O)(=O)Nc2cccc(-c3csc(NC(=O)CN4CCN(CCO)CC4)n3)c2)cc1`: 66.3%.
`O=C1C(N2CCN(c3ccccc3)CC2)=C(Cl)C(=O)c2ncccc21`: the growth is 4.34% (active).
With `Cn1cc(CNc2nc3ccc(OC/C(=C/F)CN)cc3o2)ccc1=O` the figure was 101%; with `NS(=O)(=O)c1ccc(-n2cc(CN3CCNCC3)nn2)cc1`, 107%.
As for `O=C1c2c(c3c4cccnc4[nH]c3c3ccc4ccccc4c23)C(=O)N1CCN1CCNCC1`, the growth was 64.2%.
Next, `O=C(/C=C/c1ccc(F)cc1)c1ccc(O)cc1`: 81.9%; `OC1CCN(CCCOc2c3ccccc3nc3c2oc2ccccc23)CC1`: 6.8% (active); `O=C(Nc1ccc(Br)cc1)Nc1nc2ccc([N+](=O)[O-])cc2s1`: -44.3% (active).
